Compound activity: PubChem, several laboratories
p-CIP stab down = p/CIP-EGFP fusion destabilizers, primary screen, fluorescence, F442A cells | Q05BA5 | 16 h | decrease of EGFP signal, % at 10 µM | 290,000 compounds, 0.01% hits;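 active means EGFP signal decrease of at least 30% at 10 µM or well 3 SD below plate mean, unless failing retest; inactive means the rest, including hits failing retest or dose response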
Platelet DG rel = inhibitors of platelet dense granule secretion, primary screen, cell-based, MLPCN, human platelets. AID 1663, 2009. 300,000 compounds, 0.22% hits. inhibition, %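 (compounds screened at 7.5 µM in platelet-rich plasma)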. human platelet-rich plasma, SFLLRN dense granule ATP release, luminescence;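 active means mean replicate score, as percent of positive control, at or above 50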
HIF act = HIF pathway transcriptional activators, primary screen, cell-based, U2OS HRE-luciferase, luminescence; U2OS HRE-luciferase reporter; normalized: DMSO 0%, desferrioxamine 100%; activation, % at 7.5 µM (by protocol); 300,000 compounds, 0.32% hits; AID 1910, 2009;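 active means mean activation of at least 10% of the iron chelator positive control signal, with at least half of replicates also reaching 10%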
PolyA inhibitor = polyadenylation inhibitors in yeast reporter cells, primary screen, luminescence, S. cerevisiae | S. cerevisiae SKY197-pL101 polyadenylation reporter, beta-gal luminescence; efflux-impaired pdr1/pdr3 knockout yeast; score 100 = 6 SD above DMSO | activity score, % at 12 µM | 300,000 compounds, 0.02% hits;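 active means lowest replicate activity score at least 50, where 100 means six control SD above control mean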;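 further: yeast exposed to compound for 9 h at 30 °C; higher score means more reporter readthrough which indicates perturbed polyadenylation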
AHR act = AHR activators, primary screen, cell-based, luminescence, luciferase reporter, human | Aryl hydrocarbon receptor (Homo sapiens), P35869 | AHR-responsive luciferase reporter cells | activation, % at 5 µM | 320,000 compounds, 2.5% hits | AID 2796, 2010; in the data active means activation above about 47%
Numbers stand for hits; - = inactive; . = no result shown. Most compounds without a hit are left out; they make up all but 2.8% or so of the library.

SMILES | p-CIP stab down | Platelet DG rel | HIF act | PolyA inhibitor | AHR act
CCCCNC(=O)CSc1nc2ccc(N3CCOCC3)cc2c(=O)n1CCc1ccccc1 | - | - | - | - | 58
COc1cc([N+](=O)[O-])ccc1NC(=O)c1cccc(NC(=O)C(C)C)c1 | - | - | - | - | 47.5
O=C(CSC1=Nc2ccccc2C2CC=NN12)NCc1ccco1 (stereo unspecified) | . | . | . | . | 66
O=C(NN=C1c2ccccc2-c2ccccc21)c1cccc(Br)c1 | - | - | - | - | 56.1
CCN(C(=O)Cn1c(Cl)nc2c1c(=O)n(C)c(=O)n2C)C1CCCCC1 | . | . | . | . | -
CCOc1ccccc1NC(=O)c1cccc(NC(=O)C2CCCC2)c1 | - | - | - | - | 60
COC(=O)/C(=C/Nc1cccc2ccccc12)[N+](=O)[O-] | - | - | - | - | 62
O=C(Nc1nc2ccccc2[nH]1)c1cccc([N+](=O)[O-])c1 | - | - | - | - | 50
O=c1c2sc(-c3ccccc3)cc2nc2n1CCC2 | - | - | - | 113 | -
O=C(Nc1nc2ccccc2[nH]1)c1cccc(F)c1 | - | - | - | - | -
Nc1cccc2c(O)cccc12 | . | - | - | - | -
O=C(CSCC(=O)Nc1ccccc1)N/N=C/c1c(O)ccc2ccccc12 | - | - | 71 | - | -
CC(=O)c1c(C)[nH]c(C(=O)Nc2ccc(F)c(F)c2F)c1C | - | - | - | - | 62
NC(=O)Cn1nc(-c2ccccc2)nc1-c1ccccc1 | . | - | - | - | -
O=C1OCc2cc(NC(=O)C3CCCO3)ccc21 (stereo unspecified) | - | - | - | - | -
Cc1ccc(NC(=O)CN(C)C(=O)c2ccccc2Sc2ccccc2C#N)cc1 | . | - | - | - | -
COC(=O)c1ccccc1S(=O)(=O)N1CCC(C(=O)OCc2ccc([N+](=O)[O-])cc2)CC1 | . | - | - | - | -
Cc1nc(Cl)sc1C(=O)Nc1ccc(Cl)cc1 | - | - | - | - | 93
O=C(N/N=C(\c1ccccc1)c1cccnc1)c1cc(O)ccc1O | - | - | - | - | -
COCCNC(=O)CN(C(=O)Cn1nnc2ccccc21)c1cccc(C)c1C | - | - | - | - | -
COc1cccc(N2CN(CCc3ccccc3)CNC2=S)c1 | - | . | . | - | -
COc1ccc2oc(C(=O)Nc3nccs3)c(C)c2c1 | . | - | - | - | 77
Nc1c(-c2ccccc2)n[nH]c1-c1ccccc1 | - | - | - | - | 134
Oc1ccc(C=Nc2ccccc2-c2nc3ccccc3[nH]2)c(O)c1 | - | - | - | - | 95
CCC(=O)Nc1ccc(NCc2cccs2)cc1 | - | - | - | - | -
SMILES | p-CIP stab down | Platelet DG rel | HIF act | PolyA inhibitor | AHR act
CN1C(=O)NC(c2ccccc2)C2=C1CN(c1ccc3ccccc3c1)C2=O (stereo unspecified) | - | - | - | - | 68
Cn1c(N)c(C(=O)/C=C/c2ccccc2)c(=O)[nH]c1=O | - | - | - | - | 47
Cn1cc(C(=O)N/N=C/c2c(O)ccc3ccccc23)ccc1=O | - | - | 88 | - | -
Cc1ccc(/C=N\NC(=O)c2csnn2)cc1 | - | - | - | - | 49
Cc1ccc(NC(=O)NNC(=O)COc2ccc([N+](=O)[O-])cc2)cc1C | - | - | - | - | -
O=C(NC(=S)Nc1ccc2nc[nH]c2c1)c1ccccc1 | - | - | - | - | -
O=C1CN(C(=O)c2ccc(Br)o2)C(c2ccc(F)cc2)c2cc(Cl)ccc2N1 (stereo unspecified) | - | - | - | - | -
COc1ccc(NC(=O)C2=C(C)Nc3nc(CCCO)nn3C2c2ccc(OC)c(OC)c2)cc1 (stereo unspecified) | - | - | - | - | -
O=C(Nc1ccc2c(c1)CCCN2C(=O)c1ccccc1)c1ccccc1 | - | - | - | - | -
O=C(Nc1ccccn1)c1nc(-c2ccccc2)n(-c2ccccc2)n1 | - | - | - | - | 56
CC(C)(C)c1ccc(/C=N/OCC(=O)NCc2ccc(F)cc2)cc1 | - | - | - | - | -
CCC1(C)Cc2c(sc3nc(NN)n(C)c(=O)c23)CO1 (stereo unspecified) | - | - | - | - | 62
Cc1oc(-c2ccc(Cl)cc2)nc1CS(=O)CC(=O)NCCN1CCCCCC1 (stereo unspecified) | - | - | 109.1 | - | -
Nn1c(-c2ccc(F)cc2)nc2ccccc2c1=O | - | - | - | - | -
O=C(NCCCSc1ccccc1)c1cc(Cl)ccc1O | - | - | - | - | .
O=C(N/N=C/c1c(O)ccc2ccccc12)Nc1ccccc1 | . | - | - | - | -
O=C1C=C(Nc2ccc(O)cc2)C(=O)c2ccccc21 | - | 74 | - | - | -
COc1cc2cnc(-c3ccsc3)cc2cc1OC | . | . | . | . | 49
COc1ccc(C)cc1NC(=O)c1ccc(OC(F)F)cc1 | - | - | - | - | 70
COCCNC(=O)c1sc2nc(-c3ccccc3)cn2c1C | - | - | 71.0 | - | -
N#Cc1ccccc1CSc1nc2ccc(NC(=O)c3ccccc3C(=O)O)cc2s1 | - | - | - | - | 49.5
COc1cc(/C=N/NC(=O)c2cc(-c3ccc4c(c3)OCO4)n[nH]2)ccc1O | - | - | - | - | 128
Cc1ccc2nc(-c3ccc(SCC(=O)O)nc3)[nH]c2c1 | - | - | - | - | -
CC1CCC(=NNC(=O)c2ccccc2-n2cccc2)CC1 (stereo unspecified) | . | - | - | - | -
CCN1C(=O)CC(NC2CCN(C(=O)c3ccc(F)cc3)CC2)C1=O (stereo unspecified) | - | - | - | - | -
SMILES | p-CIP stab down | Platelet DG rel | HIF act | PolyA inhibitor | AHR act
O=C(O)c1cc(-c2ccc(-c3ccc(F)cc3)o2)nc2ccccc12 | - | - | - | - | -
COc1ccc(-c2oc3ccc(-c4cc(OC)c(OC)c(OC)c4)cc3c2C#Cc2ccccn2)cc1 | . | . | . | . | -
Cc1ccc(OCCOc2ccc(Br)cc2)c([N+](=O)[O-])n1 | - | - | - | - | -
Cc1cccc(N2CCN(S(=O)(=O)c3ccc(Cl)nc3)CC2C)c1 (stereo unspecified) | . | . | . | . | -
O=C(Nc1ccc(F)cc1)Nc1sccc1-c1nc2ccccc2s1 | - | - | - | - | 60
O=C(NCCS(=O)(=O)N1CCN(c2ccccc2)CC1)C1CCCC1 | . | - | - | - | -
O=C(Cn1nnc(-c2ccccc2)n1)NCc1ccco1 | - | - | - | - | -
Cc1ccc(-n2nc3c(=O)n(CC(=O)NCc4ccccc4Cl)nc(C)c3c2C)cc1 | - | - | - | - | -
CCOc1ccc(-c2ccc(SC)nn2)cc1 | - | 95 | - | - | -
COCCOC(=O)c1[nH]c2c(c1C)C(=O)CC(c1ccco1)C2 (stereo unspecified) | - | - | - | - | 56
CCCC(=O)Nc1nc2ccc(OCC)cc2s1 | - | - | - | - | -
O=C(N/N=C/c1cccnc1)c1cccc(NC(=O)c2cccc(Br)c2)c1 | - | - | - | - | 76
